SARS PLP yeast = blocks SARS-CoV papain-like protease in a yeast assay | 0.19% of 330,000 active | AID 485353 | Potency, µM (doses to about 32.9 µM), most hits filed as activators | S. cerevisiae expressing SARS-CoV PLpro, growth rescue; calls by dose curve; further: nearly all actives have a fitted effect of over 55% in size
AMA1-RON2 inh = AMA1-RON2 (P. falciparum) interaction inhibition; AlphaScreen AMA1-biotinylated RON2 peptide binding; Potency, µM (highest dose often 58.2 µM), most hits filed as inhibitors; 0.2% of 360,000 active; AID 720542; further: nearly all actives have a fitted effect of over 45% in size
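AMA1 (3D7) with his tag at 25 nM final met compounds first, then biotinylated RON2 peptide at 25 nM; detection used donor plus acceptor beads, 10 µg/mL apiece, read by AlphaScreen after 30 min at room temperature.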
Pf growth 48h = P. falciparum growth inhibition at 48 hours (one generation); P. falciparum luciferase growth in erythrocytes, 48 h; 5.9% of 310,000 active; Potency, µM (titrated, usually from 28.7 µM), most hits filed as inhibitors
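First compound was added to culture medium, then infected red cells at 0.1% parasitemia and 2% hematocrit (final). After incubation at 37 C under 5% CO2, luciferase detection reagent was dispensed and light output recorded.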
NS1 function inh = inhibitors of influenza NS1 protein function | Potency, µM (top dose mostly 46.1 µM) | AID 2326 | 0.4% of 270,000 active; calls by dose curve; further: actives are rising curves; nearly all actives have a fitted effect of over 50% in size
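S. cerevisiae expressing influenza A NS1, grown in glucose, washed, then diluted 1:100 into pH 6.0 -URA galactose medium with 23 nl compound. Growth recovery read as OD600; NS1-free strain serves as control.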
HCV inhibitor = inhibitors of hepatitis C virus infection; Huh7.5.1 HCVcc-Cre infection, luciferase reporter, 44 h; Potency, µM (series often up to 41.8 µM), most hits filed as inhibitors; 3.4% of 340,000 active; AID 651820
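Whole-lifecycle infectious HCVcc-Cre system; cells 1,000/well, compound then virus (~0.5 moi) added 4 h after plating, 44 h culture. Luciferase read 15 sec following 15 min substrate incubation, room temp.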
Pf growth 96h = P. falciparum growth inhibition at 96 hour, primary screen for plastid delayed-death inhibitors; P. falciparum luciferase reporter growth, 96 h; Potency, µM (top dose mostly 28.7 µM), most hits filed as inhibitors; 6.9% of 320,000 active; AID 504834
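Luminescence readout: decreased luciferase signal marks inhibited growth of reporter-expressing P. falciparum in infected red cells (2% hematocrit, 0.05% parasitemia final), exposed to compound two generations (96 h, 37 C, 5% CO2).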
Of the large screens only hits and unclear results are named; the others gave an inactive call. Sampled rows, rich in hits. Any-hit rate of the full collection: about 12%. Unless noted, the call rests on the fitted dose curve; in most records, active means well fitted curve in the direction sought with a large enough effect; inconclusive means small, poorly fitted or top-dose-only effect, or another doubt; inactive means no such curve, though single readings can be large; an effect the other way counts as inactive or inconclusive.

COc1ccc(N2CCN(c3ncnc4scc(-c5ccc(F)cc5)c34)CC2)cc1	AMA1-RON2 inh 13µM, Pf growth 48h inconclusive, HCV inhibitor inconclusive, Pf growth 96h 12µM
Cc1ccc(C(=O)CCNc2ccc(Br)cc2)o1	none (no result: SARS PLP yeast)
Cc1c(Cl)cn2c(=O)cc(CN3CCN(c4ccc(F)cc4)CC3)nc2c1Cl	none (no result: AMA1-RON2 inh, HCV inhibitor)
Cc1cc(C)cc(N2C(=O)CCN(Cc3ccccc3)C2=O)c1	none
Cc1ccc(NC(=O)c2ccc(Cl)c(S(=O)(=O)NCC3CCCO3)c2)c(O)c1 (stereo not drawn)	Pf growth 48h inconclusive, HCV inhibitor inconclusive, Pf growth 96h 6.57µM
CC(Oc1ccccc1)C(=O)Nc1nc(-c2ccncc2)cs1 (stereo not drawn)	none (no result: NS1 function inh)
CCOC(=O)Cn1c(=O)oc2cc(S(=O)(=O)N(C)c3cccc(C)c3)ccc21	none
COc1ccc(N2CCN(C(=O)c3ccc(CNS(=O)(=O)c4ccc(C)cc4)cc3)CC2)cc1	Pf growth 48h inconclusive, HCV inhibitor 12.6µM, Pf growth 96h inconclusive
COc1cc(/C=C2/CC/C(=C/c3ccc(O)c(OC)c3)C2=O)ccc1O	Pf growth 48h 3.29µM, NS1 function inh inconclusive, HCV inhibitor 12.6µM, Pf growth 96h inconclusive
CCN(CC)S(=O)(=O)c1ccc2c(c1)nc(CCC(=O)Nc1ccccc1Cc1ccccc1)n2CC	Pf growth 48h 11.7µM, HCV inhibitor 10µM (no result: Pf growth 96h)
COc1ccc(S(=O)(=O)NCCC(=O)N2CCCN(C)CC2)cc1	Pf growth 96h inconclusive (no result: NS1 function inh)
O=C(c1nc2n(n1)C(c1ccc(Cl)cc1)C=C(c1ccccc1)N2)N1CCOCC1 (stereo not drawn)	Pf growth 48h 4.1µM
O=c1ccc(-c2nc3cc(Cl)ccc3n2Cc2ccccc2)c[nH]1	Pf growth 48h inconclusive, Pf growth 96h 9.3µM
CS(=O)(=O)N1N=C(c2ccco2)CC1c1ccc(Cl)cc1Cl (stereo not drawn)	Pf growth 96h 5.22µM
COc1cccc(/C=N/Nc2nnc(C)n2N)c1OCc1ccccc1Cl	Pf growth 48h inconclusive, HCV inhibitor 22µM
Cc1cc(=O)[nH]c(SCc2cccc3ccccc23)n1	Pf growth 96h 3.7µM
COC(=O)c1ccc(COc2ccccc2/C=C/C(=O)c2ccc(OCC(=O)O)cc2)cc1	Pf growth 48h inconclusive, Pf growth 96h 1.5µM
CCOc1cc(N2CCOCC2)c(OCC)cc1NC(=O)CCS(=O)(=O)c1ccc(Cl)cc1	Pf growth 48h inconclusive, HCV inhibitor inconclusive, Pf growth 96h 7.38µM
COc1ccc(N2CC(C(=O)N3CCCC(C)C3)CC2=O)cc1 (stereo not drawn)	Pf growth 96h inconclusive
O=C1C2CCCCN2C(=O)N1CCCCN1CCN(c2cccc(Br)c2)CC1 (stereo not drawn)	HCV inhibitor inconclusive, Pf growth 96h inconclusive
COc1ccc(C(=O)C2CCCN(C(=O)c3cc(C4CC4)[nH]n3)C2)c(C)c1 (stereo not drawn)	Pf growth 96h 15µM
O=C(Nc1ncc(Cl)cc1Cl)c1c(F)cccc1Cl	none (no result: NS1 function inh)
COc1ccc2nc(/C=N/NC(=O)[C@@H]3CCCN3C(=O)OC(C)(C)C)ccc2c1	none
O=C(Nc1ccccc1C(F)(F)F)N1CCN(c2ccc3nnc(-c4ccc(F)cc4)n3n2)CC1	Pf growth 48h 12µM, HCV inhibitor inconclusive, Pf growth 96h inconclusive
COc1ccc(-n2nc(C(=O)NCC(=O)Nc3cc(OC)c(OC)c(OC)c3)c3ccccc3c2=O)cc1OC	Pf growth 48h inconclusive, Pf growth 96h inconclusive
N#CCCN1CCN(Cc2ccccc2)CCC1=O	none
CCCOc1ccc(C2c3c(oc4ccccc4c3=O)C(=O)N2CCN(CC)CC)cc1OC (stereo not drawn)	Pf growth 48h 1.47µM, Pf growth 96h inconclusive
COc1ccc(/C=C/C(=O)NC(=S)NNC(=O)c2ccco2)cc1OC	Pf growth 48h inconclusive
O=C(Cc1ccc([N+](=O)[O-])cc1)N/N=C/c1ccc([N+](=O)[O-])o1	Pf growth 48h inconclusive, HCV inhibitor 14µM, Pf growth 96h inconclusive
O=C(O)c1ccc(Nc2nc(-c3ccccc3)c3ccccc3n2)cc1	Pf growth 96h inconclusive (no result: NS1 function inh)
CCN(CC)S(=O)(=O)c1ccc(N2CCCC2)c(NC(=O)c2ccncc2)c1	none

Bioassay records as filed in PubChem.
